Assay results from PubChem BioAssay (EPA / NIEHS).
Results filed as inconclusive are left out. Activity calls are given as the source filed them. The calls were made as follows: active = hit-call score of the fitted dose curve at least 0.9, where 1 is the maximum; inconclusive = response in the unintended direction; inactive = score below 0.9.

Tests used:
[1] = target: Estrogen receptor (Homo sapiens) (UniProt P03372); assay: CCTE_Deisenroth_AIME_96WELL_LUC_Active: CCTE's 96-well Estrogen Receptor Transactivation Assay with AIME metabolic competence (ERTA luciferase; metabolism positive), Deisenroth Lab (AID 2284023)
In short: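 Chemicals pre-incubated 2 h with alginate-immobilized phenobarbital/beta-naphthoflavone-induced male Sprague Dawley rat liver S9, then medium transferred to VM7Luc4E2 cells for 24 h luciferase read-out. 10-point series 0.002 - 200 uM; fitted relative to 17beta-estradiol.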

[2] = target: Estrogen receptor (Homo sapiens) (UniProt P03372); assay: CCTE_Deisenroth_AIME_96WELL_LUC_Inactive: CCTE's 96-well Estrogen Receptor Transactivation Assay without AIME metabolic competence (ERTA luciferase; metabolism negative), Deisenroth Lab (AID 2284025)
In short: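 VM7Luc4E2 breast cells, luciferase read 24 h after dosing with medium pre-incubated 2 h on alginate-water lids (metabolism negative). 10-point series 0.002–200 uM, single technical replicate, n≥4; fit relative to 17beta-estradiol.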

[3] = CCTE_Deisenroth_AIME_96WELL_CTox_Active: Cytotoxicity Assessment (CTOX) in CCTE's 96-well Estrogen Receptor Transactivation Assay with AIME metabolic competence (metabolism positive), Deisenroth Lab (AID 2284028)
In short: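 Chemicals (0.002–200 uM) were first incubated 2 h with alginate-immobilized phenobarbital/beta-naphthoflavone-induced male rat liver S9; conditioned medium then went onto VM7Luc4E2 cells for 24 h, with viability read by protease-substrate fluorescence, fitted bidirectionally.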

[4] = CCTE_Deisenroth_AIME_96WELL_CTox_Inactive: Cytotoxicity Assessment (CTOX) in CCTE's 96-well Estrogen Receptor Transactivation Assay without AIME metabolic competence (metabolism negative), Deisenroth Lab (AID 2284029)
In short: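 Chemicals (0.002 - 200 uM, 10 points) incubated 2 h with alginate-water microspheres (no S9), then medium moved onto VM7Luc4E2 cells for 24 h. Viability by protease-substrate cleavage to fluorescent probe; bidirectional fitting.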

Measured: AC50

Sequence of Estrogen receptor (Homo sapiens) (P03372 whole entry, looked up): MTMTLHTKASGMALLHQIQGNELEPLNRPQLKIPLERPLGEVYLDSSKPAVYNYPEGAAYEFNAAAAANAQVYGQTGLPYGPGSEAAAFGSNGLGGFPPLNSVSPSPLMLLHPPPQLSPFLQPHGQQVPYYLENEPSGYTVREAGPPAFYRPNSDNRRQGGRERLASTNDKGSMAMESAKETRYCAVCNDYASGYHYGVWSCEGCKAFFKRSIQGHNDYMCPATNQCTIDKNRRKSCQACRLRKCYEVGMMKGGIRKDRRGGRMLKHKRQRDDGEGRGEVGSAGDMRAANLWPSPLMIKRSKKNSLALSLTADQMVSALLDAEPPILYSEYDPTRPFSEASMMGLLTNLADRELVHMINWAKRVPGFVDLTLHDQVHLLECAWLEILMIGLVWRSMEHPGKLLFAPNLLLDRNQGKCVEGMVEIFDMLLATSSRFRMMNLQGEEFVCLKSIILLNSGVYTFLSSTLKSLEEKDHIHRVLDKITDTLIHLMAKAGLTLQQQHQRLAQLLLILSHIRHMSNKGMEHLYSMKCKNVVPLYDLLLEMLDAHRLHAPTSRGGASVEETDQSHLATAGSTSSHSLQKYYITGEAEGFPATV

Oc1ccccc1Cc1ccccc1
active: [1] 27.7 µM | [2] 27.7 µM | [3] 162 µM | [4] 175 µM
